Data published in the supplement of paper PMC10127200.
Counter-ions that a name gives are not always drawn.

System: A549
Assay: Euclidean distance of Cell Painting phenotypic profile (signed KS, 77 features) to DMSO centroid (dimensionless distance); 5 or 10 uM (library dependent); higher = stronger phenotypic change vs DMSO (phenoactivity)
Settings: 48 h
Summary of the method: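 Phenoactivity is computed as Euclidean distance to the median vehicle profile. The profiles, drawn from 77 Harmony features scored as signed Kolmogorov-Smirnov statistics versus same-plate vehicle wells, were corrected for plate position, correlation-weighted and replicate-averaged at the top dose. Stained cells were imaged confocally at 20X (9 fields/well) after 48 h with library compounds at 10 or 5 uM, 0.1% DMSO final, in five cancer lines and a healthy fibroblast line.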

Question: With `COc1nc(C)nc(Cl)c1NC1=NCCN1` [Moxonidine] as the molecule, how does the Euclidean distance read?
Answer: 0.652

Question: How did the Euclidean distance turn out when `CO[C@H]1C[C@@H]2CC[C@@H](C)[C@@](O)(O2)C(=O)C(=O)N2CCCC[C@H]2C(=O)O[C@H]([C@H](C)C[C@@H]2CC[C@H](n3cnnn3)[C@H](OC)C2)CC(=O)[C@H](C)/C=C(\C)[C@@H](O)[C@@H](OC)C(=O)[C@H](C)C[C@H](C)/C=C/C=C/C=C/1C` [Zotarolimus(ABT-578)] was run?
Answer: 1.83

Question: For `N#CC(c1ccnc(OCc2ccc(CN3CCOCC3)cc2)n1)c1nc2ccccc2s1` (configuration not stated) [Bentamapimod], which Euclidean distance is on record?
Answer: 1.83

Question: For `CC(N/C(=N\C#N)Nc1ccncc1)C(C)(C)C` (configuration not stated) [Pinacidil], which Euclidean distance is on record?
Answer: 0.907

Question: With `CN1CCN2c3ncccc3Cc3ccccc3C2C1` (configuration not stated) [Mirtazapine] as the molecule, how does the Euclidean distance read?
Answer: 0.95

Question: `Cc1cn([C@H]2C=C[C@@H](CO)O2)c(=O)[nH]c1=O` [Stavudine (d4T)] was tested. Which Euclidean distance did it give?
Answer: 1.46

Question: `CN1CCC(NC(=O)c2cc(-c3c(O)cc(O)cc3Oc3ccc([N+](=O)[O-])cc3)on2)CC1` was tested. Which Euclidean distance did it give?
Answer: 3.28

Question: With `CN1[C@@H]2CC[C@H]1C[C@@H](OC(=O)c1c[nH]c3ccccc13)C2` [Tropisetron] as the molecule, how does the Euclidean distance read?
Answer: 1.76

Question: How did the Euclidean distance turn out when `Cc1cc(C)cc(OCC2CNC(=O)O2)c1` (configuration not stated) [Metaxalone] was run?
Answer: 0.856

Question: `O=C(Nc1ccc(Cl)cc1)Nc1ccc(Cl)c(Cl)c1` [Triclocarban] was tested. Which Euclidean distance did it give?
Answer: 3.14

Question: How did the Euclidean distance turn out when `CC1(C)O[C@H]2CC(=O)OC[C@]23[C@H]2CC[C@@]4(C)[C@H](c5ccoc5)OC(=O)[C@H]5O[C@]54[C@]2(C)C(=O)C[C@@H]13` [Limonin] was run?
Answer: 0.714

Question: `CN1CCC(=C2c3ccccc3C=Cc3ccccc32)CC1` [Cyproheptadine hydrochloride] was tested. Which Euclidean distance did it give?
Answer: 1.06

Question: `CC1(C)S[C@@H]2[C@H](NC(=O)[C@H](N)c3ccc(O)cc3)C(=O)N2[C@H]1C(=O)O` [Amoxicillin trihydrate] was tested. Which Euclidean distance did it give?
Answer: 1

Question: For `Oc1ccc(C2CNCCc3c2cc(O)c(O)c3Cl)cc1` (configuration not stated) [Fenoldopam mesylate], which Euclidean distance is on record?
Answer: 1.07

Question: `O=C1NC(=O)/C(=C/c2cccc(C(F)(F)F)c2)S1` was tested. Which Euclidean distance did it give?
Answer: 1.41

Question: `O=C(O)CNC(=O)c1ncc(-c2cccc(Cl)c2)cc1O` [Vadadustat] was tested. Which Euclidean distance did it give?
Answer: 1.97

Question: `CCOC(=O)[C@H](CCc1ccccc1)N[C@@H](C)C(=O)N1Cc2cc(OC)c(OC)cc2C[C@H]1C(=O)O` [Moexipril HCl] was tested. Which Euclidean distance did it give?
Answer: 1.49

Question: `CCCC(=O)O[C@]1(C(=O)CCl)[C@H](C)C[C@@H]2[C@@H]3CCC4=CC(=O)C=C[C@]4(C)[C@]3(F)C(=O)C[C@@]21C` [clobetasone butyrate] was tested. Which Euclidean distance did it give?
Answer: 2.42

Question: How did the Euclidean distance turn out when `Oc1ccc(OCc2ccccc2)cc1` [Monobenzone] was run?
Answer: 2.32

Question: For `O=C(Nc1ccncc1)c1cc([N+](=O)[O-])ccc1Cl`, which Euclidean distance is on record?
Answer: 0.794

Question: How did the Euclidean distance turn out when `CN(C)C[C@@H]1CCn2cc(c3ccccc32)C2=C(C(=O)NC2=O)c2cn(c3ccccc23)CCO1` was run?
Answer: 3.95

Question: How did the Euclidean distance turn out when `Cc1cc(Nc2ncnc3ccc(-c4ccc(CNCCS(C)(=O)=O)o4)cc23)ccc1Oc1ccn2ncnc2c1` [HER2-Inhibitor-1] was run?
Answer: 0.771

Question: Which Euclidean distance does the source give for `CC(C)(C)C(=O)Oc1ccc(S(=O)(=O)Nc2ccccc2C(=O)NCC(=O)O)cc1` [Sivelestat (ONO-5046)] here?
Answer: 0.693

Question: `Cc1cc(OCCCS(C)(=O)=O)cc(C)c1-c1cccc(COc2ccc3c(c2)OC[C@H]3CC(=O)O)c1` was tested. Which Euclidean distance did it give?
Answer: 1.02

Question: With `COc1cc2c(cc1OC)CN(CCc1ccc(NC(=O)c3cc(OC)c(OC)cc3NC(=O)c3cnc4ccccc4c3)cc1)CC2` [Tariquidar] as the molecule, how does the Euclidean distance read?
Answer: 1.26

Question: `COc1nccnc1NS(=O)(=O)c1ccc(N)cc1` [Sulfalene(SMPZ)] was tested. Which Euclidean distance did it give?
Answer: 1.44

Question: `CC(=O)O[C@@]12CO[C@@H]1C[C@H](O)[C@@]1(C)C(=O)[C@H](O)C3=C(C)[C@@H](OC(=O)[C@H](O)[C@@H](NC(=O)OC(C)(C)C)c4ccccc4)C[C@@](O)([C@@H](OC(=O)c4ccccc4)[C@H]21)C3(C)C` [Docetaxel] was tested. Which Euclidean distance did it give?
Answer: 2.71

Question: With `CC(C)Cn1cnc2c(N)nc3ccccc3c21` [Imiquimod] as the molecule, how does the Euclidean distance read?
Answer: 1.15

Question: Which Euclidean distance does the source give for `CC(=O)N1CCN(CCOc2ccc(C3CCN(C4=Nn5c(nnc5C(F)(F)F)CC4)CC3)cc2)CC1` here?
Answer: 0.992

Question: How did the Euclidean distance turn out when `CC1(C)CC(=O)c2c(C(F)(F)F)nn(-c3ccc(C(N)=O)c(N[C@H]4CC[C@H](OC(=O)CN)CC4)c3)c2C1` was run?
Answer: 3.38

Question: With `Cc1cc(CN2CCN(c3c(Br)cnc4nc(-c5ccc(N6CCN(C)CC6)cc5)[nH]c34)CC2)no1` as the molecule, how does the Euclidean distance read?
Answer: 1.27

Question: Which Euclidean distance does the source give for `O=C(NC(NC(=S)Nc1ccc(F)c([N+](=O)[O-])c1)C(Cl)(Cl)Cl)C(c1ccccc1)c1ccccc1` (configuration not stated) here?
Answer: 2.27
